Assay outcomes as filed in PubChem BioAssay.
Hits are enriched below; roughly 4.2% of the tested compounds scored in any of these assays.
GDH-TPI counter: GDH-TPI coupling enzyme inhibitors, primary screen, artefact control for M. tuberculosis FBA inhibitor project, biochemical, absorbance, full deck | GDH-TPI coupled enzyme counterscreen, NADH absorbance | inhibition, % at 4.8 µM | AID 588335, 2011 | actives 1.2% (n = 360,000); in the data active = inhibition above about 30%
PrPC surface inh: inhibitors of human cell surface prion protein PrPC, primary screen, cell-based, TR-FRET | TR-FRET read-out | inhibition, % at 13.8 µM | actives 0.43% (n = 370,000); in the data active = inhibition above about 24%
RecA intein inh: Mtb RecA intein splicing inhibitors, primary screen, biochemical, fluorescence, HTS; Protein RecA (Mycobacterium tuberculosis (strain ATCC 25618 / H37Rv)), P9WHJ3; cell-free RecA intein splicing; inhibition, % (test concentration not listed); actives 0.75% (n = 290,000); in the data active = inhibition above about 30%
Mtb FBA inh: Mtb FBA enzyme inhibitors, primary screen, biochemical, fluorescence, strain H37Rv; AID 588726, 2011; inhibition, % at 1 µM; purified M. tuberculosis FBA, fluorescence read-out; actives 2.3% (n = 360,000); in the data active = inhibition above about 27%
BJeLR viability: MLPCN primary cell-based screen for lethality selective to Ras in HRASV12 cells; BJeLR (HRASV12) viability, CellTiter-Glo ATP luminescence, 48 h; inhibition, % (no concentration beside the values); actives 0.17% (n = 300,000); in the data active = inhibition above about 50%
Numbers stand for hits; 0 = inactive; - = not tested or not shown; + = active, no number.

SMILES	GDH-TPI counter	PrPC surface inh	RecA intein inh	Mtb FBA inh	BJeLR viability
CCOc1cc(/C=N/Nc2ccc(C(=O)O)cc2)ccc1OC(=O)c1ccccc1C	51	0	0	0	0
Cc1ccc2c(c1)nc(NCCCO)n2C	0	0	0	0	0
COCCNc1oc(-c2ccc(C)cc2)nc1C#N	0	0	0	200	0
COc1cc(/C=C/c2[nH]c(=O)[nH]c(=O)c2[N+](=O)[O-])cc(OC)c1O	31	0	0	0	0
O=c1[nH]cccc1-c1nc2ccccc2n1Cc1cccc(Cl)c1	0	0	0	135	0
C/C(=N/NC(=O)Cc1cccs1)c1cccc([N+](=O)[O-])c1	-	0	-	-	-
CC(=O)Nc1ccc2c(CN3C(=O)NC(C)(c4ccc(C)cc4)C3=O)cc(=O)oc2c1 (centres undefined)	0	0	0	132	0
Cc1ccc(/C(O)=C2/C(=O)C(=O)N(c3ccccn3)C2c2ccc(F)cc2)cc1 (centres undefined)	0	0	0	0	0
COc1cc(/C=N/NC(=S)Nc2cccc(S(=O)(=O)N(C)C)c2)cc(OC)c1O	0	0	0	0	0
CC1=CC(=O)C=C(C)C1=NOc1ccccc1[N+](=O)[O-]	0	0	0	0	51
CC(=O)COc1ccc2c(C)c(C)c(=O)oc2c1	0	0	0	131	0
Cc1ccc(OC[C@@H](O)CN2CCC(C(O)(c3ccccc3)c3ccccc3)CC2)cc1	-	0	-	-	-
CC(C)(C)c1ccc(C(=O)NCCCNC(=O)c2ccccn2)cc1	0	0	0	0	0
Nc1ccc(-c2nc3ccccc3s2)cn1	0	0	0	+	0
C=CCCC1CN(Cc2ccc(OC)cc2)S(=O)(=O)c2c(Oc3ccc(C(C)C)cc3)cccc2O1 (centres undefined)	-	0	-	-	-
CCc1cc2ccc(C)c(C)c2nc1SCC(=O)NNC(=O)c1ccco1	0	0	0	0	0
C[C@H]1C=CC(=O)O[C@H]1c1ccccc1	0	0	0	0	0
COc1ccccc1/C=C1\SC(=O)N(CC(=O)N(C)C2CCS(=O)(=O)C2)C1=O (centres undefined)	31	0	0	0	0
O=C(Cn1c(=O)c2cccn2c2cccnc21)NCCCN1CCN(c2ccc(Cl)cc2)CC1	-	0	-	-	-
CCN(CC)C(=O)CC[C@H]1CC[C@]2(CCCN(C(=O)c3ccccc3)C2)O1	-	0	-	-	-
Cc1cc(F)ccc1-c1cc(C(=O)Nc2ccc(F)cc2)[nH]n1	0	0	-	0	-
COc1ccc(/C=C/C(=O)Nc2ccc3nc4n(c(=O)c3c2)CCCC4)cc1	0	0	0	0	0
CC(=O)c1ccc(N2CCCCCC2)c(F)c1	34	0	0	0	0
Cc1cc(=O)[nH]c2c(C)c(N)ccc12	0	0	0	+	0
Cc1nc(Nc2ccccc2)sc1-c1ccccc1	0	0	0	0	0
SMILES	GDH-TPI counter	PrPC surface inh	RecA intein inh	Mtb FBA inh	BJeLR viability
Cn1cccc1/C=N/n1c(-c2ccccc2)n[nH]c1=S	33	0	0	0	0
O=S(=O)(Nc1nc2ccccc2nc1NCC1CCCO1)c1ccc(F)cc1 (centres undefined)	0	0	0	0	0
C=CCC[C@@H](Cc1ccc(F)cc1)C(=O)OC[C@H](C)NC(=O)[C@H](CC=C)CC(=O)N(CCO)Cc1ccccc1	0	0	-	134	-
COc1ccc(/C=N/NC(=O)c2ccc(O)cc2O)cc1CSc1ccccn1	38	0	0	0	0
N#C/C(=C\c1ccc[nH]1)C(=O)NC1CC1	32	0	0	0	0
CCCCN(C)CCNC(=O)c1cc2cc3ccc(OC)cc3nc2o1	0	0	0	+	0
N#CC1=C2Sc3ccccc3N2CCCC1=O	34	0	0	0	0
O=C(OC12CCCN(C1)/C(=C/c1ccncc1)C2)c1ccco1 (centres undefined)	-	0	-	-	-
